Only some compounds are listed: those with a hit (about 2.1% of all), similar ones and a draw of the others.
APP 5UTR inh – APP translation inhibition; SH-SY5Y APP 5'UTR-luciferase reporter, luminescence; inhibition, % at 2 µM; 190,000 tested, 0.82% active; AID 1285;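 active = inhibition above a set limit, derived from the sample mean plus 3 SD, cut at about 45% in these data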
Ba/F3 V617F tox – reduce viability of Ba/F3 cells dependent on JAK2V617F; Ba/F3 EpoR-JAK2V617F viability, ATP luminescence; 220,000 tested, 1.1% active; inhibition, % at 5.6 µM;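 active = inhibition above the campaign mean plus 3 SD over all tested compounds, cut at about 24% in these data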;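 also: cytokine-independent growth of Ba/F3 cells driven by EpoR plus mutant JAK2; 0% = DMSO-treated cells and 100% = JAK inhibitor I control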
aSyn 5UTR inh – 5' untranslated region of α-synuclein, MLPCN primary screen. alpha-synuclein 5'UTR reporter, inhibitor activity. inhibition, % (tested at 7.5 µM). 300,000 tested, 0.82% active. AID 1813; in the data active = inhibition above about 60%;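 also: H4 neuroglioblastoma cells stably carrying SNCA 5'UTR luciferase fusion; 0% = DMSO wells and 100% = positive control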
BaF3 parental – parental Ba/F3 viability inhibition as JAK2V617F counter-screen | CellTiter-Glo ATP luminescence | inhibition, % at 5.6 µM | 220,000 tested, 1.1% active | AID 1486;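 active = inhibition above a per-campaign cutoff, the mean inhibition of all tested compounds plus 3 SD, cut at about 27% in these data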;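 also: 0% = DMSO wells and 100% = JAK Inhibitor I control wells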
KLF5 inh – suppresses KLF5 promoter-driven expression; DLD-1 KLF5 promoter-luciferase reporter, luminescence; inhibition, % at 5 µM; 290,000 tested, 0.23% active; AID 1700;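 active = inhibition above a per-plate limit of that plate's mean compound inhibition plus 3 SD, cut at about 60% in these data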;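 also: 0% = DMSO wells and 100% = LY294002 at 200 µM; higher means less KLF5 promoter-driven luciferase light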
IEC-6 cytotox – kills IEC-6 intestinal cells in KLF5 counter-screen; IEC-6 cytotoxicity, luminescence viability; inhibition, % at 5 µM; 290,000 tested, 0.78% active; in the data active = inhibition above about 22%;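 also: 0% = plate median of test compound wells and 100% = cytotoxic reference compound wells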
An asterisk follows results filed as active; / = not tested or not shown.

SMILES	APP 5UTR inh	Ba/F3 V617F tox	aSyn 5UTR inh	BaF3 parental	KLF5 inh	IEC-6 cytotox
O=C1CCCN1CCCNS(=O)(=O)c1ccc(F)c(F)c1	/	/	3	/	-2	7
Cc1cccc2cc3c(N)c(C(=O)N4CCOCC4)sc3nc12	85*	59*	6	59*	-11	2
O=C(N/N=C/c1cc(Cl)ccc1O)C(=O)Nc1ccccc1OC(F)(F)C(F)F	60*	0	/	5	-6	2
CCN(c1cccc(C)c1)S(=O)(=O)c1ccc(-n2cccn2)cc1	/	/	12	/	-26	-8
COC(=O)c1c(C)[nH]c(-c2csc(N)n2)c1C	12	17	-6	51*	-3	2
COc1cc(/C=N/NC(=O)CCC(=O)NC2CCCCC2)ccc1C	-6	3	2	1	2	5
CC(Oc1ccccc1)C(=O)NNC(=O)c1ccccn1 (configuration not stated)	-15	-2	45	6	13	19
C=CCn1c(SCC(=O)N2CCOCC2)nnc1C(C)NC(=O)c1ccccc1 (configuration not stated)	/	/	10	/	-27	6
COc1cc(C2CC(c3cccs3)=NN2C(=O)CCl)ccc1OC(F)F (configuration not stated)	/	/	107*	/	-14	-1
CC(=O)c1ccc(Nc2ccc(-c3ccccc3F)nn2)cc1	-146	-1	-172	8	-175	2
N#Cc1c(NC(=O)c2cccnc2)sc2c1CCC2	0	41*	-150	42*	24	19
CC(C)c1ccc(CN2CCN(C(=O)CCl)CC2)cc1	-2	46*	/	0	-5	6
COc1ccc(CCn2c(C3CCCCC3)nc3c(c(=O)c4ccccc4n3C)c2=O)cc1	/	0	75*	4	18	4
Cc1ccccc1C1c2[nH]c3ccccc3c2CCN1Cc1cccn1-c1ncccn1 (configuration not stated)	/	2	10	32*	3	7
Cc1[nH]c2ccccc2c1C1(O)C(=O)N(Cc2ccc3c(c2)OCO3)c2ccccc21 (configuration not stated)	-15	78*	-16	85*	-25	20
COc1ccc(NC(=O)NC23CC4(C)CC(C)(CC(C)(C4)C2)C3)cc1OC	-7	-4	9	-1	-18	6
COC(=O)c1cccc(NC(=O)c2onc3c2CCCC3)c1	-99	2	79*	6	-165	6
CCOC(=O)c1c(C)[nH]c(C(=O)COC(=O)c2ccc(O)cc2)c1C	/	39*	8	40*	4	8
Cc1ccc2cc3c(N)c4c(C)ccc(C)c4nc3nc2c1	56*	5	-77	5	-2	6
CCOC(=O)CSc1nnc(NC(=O)c2ccc3c(c2)OCO3)s1	/	/	14	/	10	-1
COC(C(=O)Nc1ccnn1C1CCN(Cc2ccc(CO)o2)CC1)c1ccccc1 (configuration not stated)	/	/	0	/	-6	0
COc1ccc(NC(=O)CN(C)S(=O)(=O)c2ccc3c(c2)c(=O)n(C)c(=O)n3C)cc1	/	/	-9	/	-22	-4
CC(C)c1ccc(CNCc2ccccc2)cc1	-18	-4	-16	0	-10	-4
CC1CCN(Cc2c(C(=O)N/N=C/c3ccc(C(C)(C)C)cc3)nnn2-c2nonc2N)CC1	/	/	64*	/	-26	-4
O=C1c2cc(F)ccc2-n2c1nc1ccccc1c2=O	/	/	66*	/	25	12
SMILES	APP 5UTR inh	Ba/F3 V617F tox	aSyn 5UTR inh	BaF3 parental	KLF5 inh	IEC-6 cytotox
CCOC(=O)N1CCN(c2ncnc3c2[nH]c2ccc(F)cc23)CC1	-19	23	-7	42*	-14	9
O=C(CNc1ccc2c(c1)OCO2)N/N=C\c1cn(Cc2ccccc2)c2ccccc12	19	-1	81*	5	-24	-4
Cc1cc(NC(=O)c2cc(-c3ccccn3)nc3ccc(Br)cc23)no1	/	/	44	/	-8	4
COc1cc(C(=O)O/N=C2\C=CC(=O)C(C)=C2)cc(OC)c1OC	0	49*	-32	32*	-17	-2
Cn1cc(CNCc2ccc(OC(F)(F)F)cc2)c(-c2ccc3c(c2)OCCO3)n1	-10	47*	5	40*	-14	14
COc1ccc(-n2c(-c3ccc(Br)cc3)c[n+]3c2CCC3)cc1	7	81*	-2	66*	-1	-1
C=CCN(C(=O)Nc1ccc(F)cc1)C1CC(=O)N(c2ccc(OC)cc2)C1=O (configuration not stated)	21	0	/	-1	-11	6
Cc1ccc(C#CC[N+](C)(C)CC#Cc2ccccc2)cc1	10	85*	29	68*	0	2
Cc1occc1C(=O)N1CCN(c2ncccn2)CC1	-21	-1	-2	92*	-15	-1
CC(=O)c1coc2c1cc(O)c1ccccc12	-30	-4	-83	2	-72	0
CCOC(=O)[C@@H]1[C@H]2COc3cc(OC)ccc3[C@@H]2N2C(=O)N(c3ccc(F)cc3)C(=O)[C@]12C	/	/	25	/	-14	-6
CCc1nnc(SCC(=O)Nc2ccc(N3CCOCC3)cc2)n1C	/	/	-10	/	-22	0
CC(=O)Oc1ccccc1/C=C/c1nc2ccccc2c(=O)o1	/	/	66*	/	52	-2
COc1ccc(OC)c(-c2cc(C(=O)N/N=C/c3ccc(F)cc3)c3ccccc3n2)c1	/	/	14	/	/	/
CC(=O)N1CCN(C2c3cccc4cccc(c34)C2NS(=O)(=O)c2ccccc2)CC1 (configuration not stated)	-10	2	-25	0	-24	3
Cc1cc(=O)oc2cc(Oc3ccc([N+](=O)[O-])cc3[N+](=O)[O-])ccc12	1	2	-47	4	-15	8
CCN(CC)S(=O)(=O)c1ccc2c(c1)nc(CCC(=O)Nc1ccccc1Cc1ccccc1)n2CC	-5	0	15	3	-20	0
COc1ccc(-c2n(CC(=O)OC3CC(C)CCC3C(C)C)c3ccccc3[n+]2C)cc1 (configuration not stated)	14	100*	101*	89*	52	21
COc1ccc2c(c1)C(c1ccc(Cl)cc1)NC(=O)C2 (configuration not stated)	/	/	8	/	/	/
O=C(Cc1ccc(Cl)cc1)Nc1ccc(Br)cn1	/	/	-66	/	-73	-5
O=C1NC(=S)S/C1=C/c1ccc(N2CCOCC2)o1	13	-1	-12	7	-55	-12
Cn1nnnc1Sc1ncnc2scc(-c3ccc(F)cc3)c12	0	27*	-89	7	-3	31*
Cc1ccccc1CN1CCC(CNC(=O)C2CCCN(c3ncnc4c3nc3n4CCCCC3)C2)CC1 (configuration not stated)	/	/	-10	/	11	5
CCOC(=O)c1ccc2c(c1)[n+](CC)c(C)n2-c1ccccc1	17	38*	-4	76*	-17	-6
O=C1C(Nc2cccc(O)c2)=C(N2CCCCC2)C(=O)c2ccccc21	-5	87*	-14	99*	-34	-4
SMILES	APP 5UTR inh	Ba/F3 V617F tox	aSyn 5UTR inh	BaF3 parental	KLF5 inh	IEC-6 cytotox
C#CCn1cc(/C=N/Nc2nc3ccccc3[nH]2)c2ccccc21	-4	3	-383	4	-37	31*
CCn1c(C(=O)O)c(CC(=O)N(C)c2ccc(OC)cc2OC)c2ccccc21	/	/	8	/	-29	-3
CCN(CC)S(=O)(=O)c1ccc(N2CCOCC2)c(NC(=O)c2cccc3ccccc23)c1	-5	-1	1	2	-6	0
CCS(=O)(=O)N1Cc2ccccc2CC1C(=O)Nc1cccc(C)c1 (configuration not stated)	-8	3	-102	38*	-41	0
Cn1c(=O)n(C)c2cc(N3CCOCC3)c(NC(=O)c3ccc(F)cc3)cc21	/	/	-6	/	12	-2
c1sc2[n+](c1C13CC4CC(CC(C4)C1)C3)CCS2	3	63*	-1	61*	-4	6
